Test results taken from ChEMBL document CHEMBL4513146, “CO-ADD screening of Karazin Kharkiv National University (Ukraine) compounds”.
Measured potencies and affinities stand elsewhere.

Tests used:
Klebsiella pneumoniae = details: Concentration 32 ug.mL-1;; ASSAY_TEST Inhibition of Bacterial Growth; detection method Absorption (OD600); MEDIA CAMHB; plate type 384well; NBS; CORNING #3640; time 18 hr
Candida albicans = details: Concentration 32 ug.mL-1; ASSAY_TEST Inhibition of Fungal Growth; detection method Absorption (OD530)
Cryptococcus neoformans = details: Concentration 32 ug.mL-1; ASSAY_TEST Inhibition of Fungal Growth; detection method Resazurin; Absorption (OD600-OD570); plate type 384well; NBS; CORNING #3640

| Structure (SMILES) | Inhibition (Klebsiella pneumoniae) [%] | Inhibition (Candida albicans) [%] | Inhibition (Cryptococcus neoformans) [%] |
| --- | --- | --- | --- |
| O=C(CSc1nnc2c3cc(-c4ccc(F)cc4)nn3ccn12)NCc1ccccc1Cl | 4.63 | 14.03 | -17.41 |
| Cc1ccc(C)c(CN(c2ccc(F)c(F)c2)S(=O)(=O)c2cccn3cnnc23)c1 | -0.76 | 1.83 | -7.27 |
| CCC(C)NC(=O)c1ccc2c(=O)n(C3CC3)c3nn(CC(=O)NC(C)C)c(=O)n3c2c1 (centres undefined) | 17.09 | -1.34 | -38.88 |
| CCOc1ccc(-n2ccn3c(SCC(=O)c4cccc(Cl)c4)nnc3c2=O)cc1 | 10.21 | 2.76 | -7.79 |
| Cc1nnc2ccc(S(=O)(=O)N(Cc3ccccc3Cl)c3cccc(F)c3)cn12 | 7.69 | 4.75 | -10.07 |
| CC(C)(C)S(=O)(=O)c1ccc2nn(CC(=O)Nc3ccc4c(c3)OCO4)c(=O)n2n1 | 2.44 | 1.02 | -2.55 |
| CCc1ccc(NC(=O)CSc2nnc3ccc(C(=O)Nc4cccc(F)c4)cn23)cc1 | 0.94 | 1.65 | -4.96 |
| Cc1ccc(NC(=O)Cn2nc3c(N4CC(C)CC(C)C4)nccn3c2=O)c(F)c1 (centres undefined) | 10.72 | 3.58 | -9.98 |
| O=c1c2nnc(SCc3ccccc3Cl)n2ccn1-c1ccc(F)cc1 | 8 | 2.71 | -9 |
| O=S(=O)(c1cccn2cnnc12)N(Cc1cccc(F)c1)c1cccc(Cl)c1 | 2.34 | 1.27 | -7.2 |
| O=C(CSc1nnc2c(=O)n(-c3ccc(Br)cc3)ccn12)Nc1cccc(F)c1 | 8.72 | 6.18 | -18.67 |
| Cc1ccc(-c2nnc3c(=O)n(CC(=O)Nc4cc(C)cc(C)c4)c4ccccc4n23)cc1 | 11.28 | -1.05 | -21.63 |
| COc1cccc(CN(c2cccc(C)c2)S(=O)(=O)c2ccc3nnc(C)n3c2)c1 | 4.27 | 0.75 | -14.81 |
| N#Cc1cccc(NC(=O)CSc2nnc3c4cc(-c5ccccc5)nn4ccn23)c1 | 9.61 | 7.44 | -14.96 |
| COC(=O)c1cccc(NC(=O)Cn2nc3c(Sc4ccc(C)cc4C)nccn3c2=O)c1 | 13.86 | -2.57 | -30.13 |
| O=C(CSc1nc2ccccc2n2cnnc12)Nc1ccc2c(c1)OCCO2 | 4.35 | 2.01 | -3.4 |
| COC(=O)c1ccc(CN(c2ccc(Cl)cc2)S(=O)(=O)c2ccc3nncn3c2)o1 | 0.53 | -1.37 | -1.27 |
| O=S(=O)(c1ccc2nncn2c1)N(Cc1ccccc1F)c1cccc(F)c1 | -5.56 | 2.89 | -8.33 |
| COc1cccc(Oc2nccn3c(=O)n(CC(=O)Nc4ccc5c(c4)OCO5)nc23)c1 | 7.21 | 1.19 | -8.5 |
| COc1ccc(NC(=O)Cn2nc3nc(N4CCCCCC4)ccn3c2=O)cc1Cl | 8.5 | 2.73 | -7.14 |
| O=C(Cn1nc2c(Oc3ccccc3)nccn2c1=O)Nc1ccc(Cl)cc1 | 8.01 | -0.31 | -10.29 |
| CCCCN(C)c1ccc2nnc(CCc3nc(-c4cccc(Br)c4)no3)n2n1 | 13.86 | 15.05 | -17.7 |
| CCc1cccc(C)c1NC(=O)Cn1nc2ccc(SCc3ccc(Cl)cc3)nn2c1=O | 2.49 | 52.47 | -13.19 |
| Cc1cc2nn(CC(=O)Nc3ccc(F)cc3C)c(=O)n2c(Nc2ccc(F)cc2)n1 | 7.08 | 9.27 | -2.95 |
| O=C(Cn1nc2nc(Nc3ccc(F)cc3)ccn2c1=O)NCC1CCCO1 (centres undefined) | 12.02 | 1.89 | -8.84 |
| O=C(Cn1nc2c(SC3CCCCC3)nccn2c1=O)N1CCN(c2ccccc2)CC1 | 7.42 | 1.71 | -1.45 |
| CCCCN(C)c1ccc2nnc(CCc3nc(-c4ccc(C(F)(F)F)cc4)no3)n2n1 | 5.43 | 2.75 | -13.06 |
| COc1cccc(Oc2nccn3c(=O)n(CC(=O)Nc4ccc(C)cc4Cl)nc23)c1 | 11.4 | 4.48 | -10.48 |
